This passage reports Potency, outcome and activity change, positive = activation results from PubChem BioAssay (Tox21).

Assay [1] can be described thus: qHTS assay to identify small molecule antagonists of the estrogen related receptor (ERR) signaling pathway from Tox21 library - cell viability counter screen (AID 1224834). Also: nearly all actives have a fitted effect of over 30% in size. Also: potency is read from the fitted curve at half-maximal effect. The procedure, abridged:
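Cytotoxicity of test substances is gauged in the same ERR cells used for the antagonist screen, after 17.5 h of compound treatment at 37 C, by CellTiter-Fluor fluorescence measured after 30 min.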
On the technique in general: In qHTS, concentration-response curves come from the screen itself.

Assay [2] in a line: qHTS assay to identify small molecule agonists of the constitutive androstane receptor (CAR) signaling pathway - cell viability counter screen (AID 1224836). Also: nearly all actives have a fitted effect of over 45% in size. In short, it runs like this: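 23 h treatment, 37 C, 5% CO2. Cell line: HepG2 stably expressing hCAR with a CYP2B6-2.2kb construct. Co-treatment: PK11195, 0.75 uM final. Read-out: CellTiter-Fluor fluorescence intensity.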

Assay [3] in a line: qHTS assay to identify small molecule antagonists of the constitutive androstane receptor (CAR) signaling pathway - cell viability counter screen (AID 1224837). Also: nearly all actives have a fitted effect of over 45% in size. The procedure, abridged: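 Multiplexed cytotoxicity read-out for the CAR antagonist screen: double-stable HepG2-CYP2B6-hCAR cells co-treated with 50 nM CITCO (final) and compound over 15 concentrations, incubated 23 hr, then assessed by CellTiter-Fluor fluorescence.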

The target in assay [4] is Nuclear receptor subfamily 1 group I member 3 (Homo sapiens) (UniProt Q14994). As to the kind of experiment: qHTS assay to identify small molecule antagonists of the constitutive androstane receptor (CAR) signaling pathway (AID 1224838). Also: nearly all actives have a fitted effect of over 40% in size. Also: potency is read from the fitted curve at half-maximal effect. In short, it runs like this:
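Compounds were titrated across 15 concentrations onto HepG2 cells double-stably expressing hCAR and a CYP2B6-2.2kb reporter, together with 50 nM CITCO (final). After 24 h at 37 C, luciferase activity was measured by luminescence.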

Assay [5] shares this target. The experiment in a line: qHTS assay to identify small molecule agonists of the constitutive androstane receptor (CAR) signaling pathway (AID 1224839). Also: nearly all actives have a fitted effect of over 15% in size. Also: potency is read from the fitted curve at half-maximal effect.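 As to activation: HepG2 cells stably carrying human CAR and a CYP2B6 luciferase reporter.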 The procedure, abridged:
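Compounds tested at 15 concentrations on HepG2 cells stably harbouring hCAR and CYP2B6-2.2kb reporter constructs, co-treated with PK11195 (0.75 uM final), 24 h at 37 C; luminescent reporter signal quantified.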

Assay [6] in a line: qHTS assay to identify small molecule antagonists of the estrogen related receptor signaling pathway with the pleiotropic PPARgamma coactivator (PGC) from Tox21 10K library - cell viability counter screen (AID 1224840; active = well fitted cell-killing curve with a large enough effect in the repeat runs, not every such curve was filed as active; also: nearly all actives have a fitted effect of over 40% in size; also: potency is read from the fitted curve at half-maximal effect). The procedure, abridged: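 Step one, plate 2,000 PGC/ERR cells per well; step two, incubate 6 h at 37 C/5% CO2; step three, pin-transfer compounds; step four, incubate 17.5 h; step five, add CellTiter-Fluor and read fluorescence after 30 min.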

Assay [7] is described as follows: qHTS assay to identify small molecule antagonists of the estrogen related receptor signaling pathway with the pleiotropic PPARgamma coactivator (PGC) from Tox21 10K library (AID 1224841; call rule not given here; also: actives are mostly falling curves and most rising ones were filed inactive; nearly all actives have a fitted effect of over 50% in size; also: potency is read from the fitted curve at half-maximal effect). The procedure, abridged: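 Antagonism in this quantitative HTS is taken from loss of luciferase signal in PGC/ERR cells. Cells (2,000/well) are treated with compounds in DMSO after a 6 h settling period and read by One-Glo luminescence after 18 h.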

Assay [8] in a line: qHTS assay to identify small molecule agonists of the estrogen related receptor signaling pathway with the pleiotropic PPARgamma coactivator (PGC) from Tox21 10K library (AID 1224842). Also: nearly all actives have a fitted effect of over 15% in size. The procedure, abridged: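 PGC/ERR reporter cell line, 2,000 cells per well, incubated 6 h at 37 C before 23 nL compound in DMSO was added. After 18 h at 37 C, One-Glo luminescence read following 30 min at room temperature.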

The target in assay [9] is Thyrotropin receptor (Homo sapiens) (UniProt P16473). As to the kind of experiment: qHTS assay to identify small molecule agonists of the thyroid stimulating hormone receptor (TSHR) signaling pathway (AID 1224843; calls by dose curve; also: nearly all actives have a fitted effect of over 45% in size; also: potency is read from the fitted curve at half-maximal effect). In short, it runs like this: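 Steps: seed 800 TSHR-HEK293 cells per well; add test compound and hold 30 min at ambient temperature; dispense cAMP-d2 then anti-cAMP cryptate; incubate 1 h at ambient; measure fluorescence intensity.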
Thyrotropin receptor (Homo sapiens), sequence (P16473 whole entry, looked up): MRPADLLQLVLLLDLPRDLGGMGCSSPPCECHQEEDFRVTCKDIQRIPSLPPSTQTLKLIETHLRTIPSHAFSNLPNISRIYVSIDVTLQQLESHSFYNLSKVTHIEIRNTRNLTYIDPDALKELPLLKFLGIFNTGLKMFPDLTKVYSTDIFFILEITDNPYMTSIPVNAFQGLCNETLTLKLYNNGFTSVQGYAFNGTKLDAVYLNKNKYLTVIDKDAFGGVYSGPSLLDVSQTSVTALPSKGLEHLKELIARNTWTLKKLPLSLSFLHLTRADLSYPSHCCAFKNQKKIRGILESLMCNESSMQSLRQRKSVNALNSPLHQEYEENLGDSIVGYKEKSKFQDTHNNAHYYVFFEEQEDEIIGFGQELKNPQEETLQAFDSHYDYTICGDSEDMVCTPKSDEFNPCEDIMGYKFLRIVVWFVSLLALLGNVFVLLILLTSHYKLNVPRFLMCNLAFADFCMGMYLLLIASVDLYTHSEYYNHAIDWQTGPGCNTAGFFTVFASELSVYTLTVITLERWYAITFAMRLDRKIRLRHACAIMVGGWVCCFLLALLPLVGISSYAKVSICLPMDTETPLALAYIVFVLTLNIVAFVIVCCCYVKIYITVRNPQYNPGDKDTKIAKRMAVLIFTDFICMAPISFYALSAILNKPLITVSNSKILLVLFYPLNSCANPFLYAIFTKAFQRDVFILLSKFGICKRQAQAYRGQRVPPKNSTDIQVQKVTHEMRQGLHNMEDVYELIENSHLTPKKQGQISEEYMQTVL

A short description of assay [10]: qHTS assay to identify small molecule agonists of the hypoxia (HIF-1) signaling pathway - cell viability counter screen (AID 1224844; calls by dose curve; also: nearly all actives have a fitted effect of over 50% in size; also: potency is read from the fitted curve at half-maximal effect). The procedure, abridged: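 Tox21 10K compounds were added to HRE-bla ME-180 cells (0.5% dialyzed FBS) and incubated 17 hrs at 37C; ATP-based CellTiter-Glo luminescence then reported cell viability in the same wells.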
The nature of assay [11]: qHTS assay to identify small molecule agonists of H2AX (AID 1224845; active = well fitted activation curve with a large enough effect in the signal ratio in the repeat runs, not every such curve was filed as active; the % refers to the signal ratio). The procedure, abridged:
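Wild-type CHO-K1 cells, plated overnight, exposed 3hr at 37C to 15 concentrations (0.76% DMSO final). Lysed, then HTRF anti-pH2AX (S139) cryptate and anti-H2AX-d2 antibodies, 24 hr room temperature; 665/620 nm emission read.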

Assay [12] is described as follows: qHTS assay to identify small molecule agonists of the hypoxia (HIF-1) signaling pathway (AID 1224846; active = well fitted activation curve with a large enough effect in the signal ratio in the repeat runs, not every such curve was filed as active; the % refers to the signal ratio). In short, it runs like this: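 Steps: seed ME-180 HRE-bla cells (2,000/well, 0.5% dialyzed FBS); incubate 5 hrs at 37C; pin-transfer compounds or DMSO; incubate 17 hrs; add LiveBLAzer B/G substrate CCF4-AM; measure reporter activation by FRET.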
The nature of assay [13]: qHTS assay to identify small molecule agonists of H2AX - cell viability counter screen (AID 1224847; calls by dose curve; also: top concentration of the series differs between compounds; nearly all actives have a fitted effect of over 30% in size). In short, it runs like this: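 Compounds tested at 15 concentrations were incubated 3 hr at 37C with wild-type CHO-K1 cells; cellular ATP-based luminescence (CellTiter-Glo) indicated viability.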
Assay [14] in a line: qHTS assay to identify small molecule antagonists of the estrogen related receptor (ERR) signaling pathway from Tox21 library (AID 1224848). Also: nearly all actives have a fitted effect of over 50% in size. Also: potency is read from the fitted curve at half-maximal effect. In short, it runs like this: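 Luminescent reporter read-out (ONE-Glo) from NTP's ERR cell line after 18 h treatment at 37 C with DMSO-dissolved Tox21 compounds; cells pre-plated 6 h beforehand at 2,000 per well.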
Assay [15] is described as follows: qHTS assay to identify small molecule agonists of the estrogen related receptor (ERR) signaling pathway from Tox21 library (AID 1224849; calls by dose curve; also: nearly all actives have a fitted effect of over 15% in size). To be noted: ERR reporter cell line, ONE-Glo luciferase, 18 h; at 92.4 µM (top of the series) unless noted. In short, it runs like this: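 Agonist signal is luciferase luminescence from an ERR reporter cell line treated 18 h at 37 C with DMSO-dissolved compounds, read 30 min after ONE-Glo addition at room temperature.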

A short description of assay [16]: qHTS RealTime-Glo MT Cell Viability Assay in HepG2 cells - 24 hour (AID 1224867). Also: nearly all actives have a fitted effect of over 50% in size. Also: potency is read from the fitted curve at half-maximal effect. In short, it runs like this:
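Viability was tracked continuously by NanoLuc luminescence from prosubstrate reduced by living HepG2 cells, at successive time points over 40 h of compound exposure. Cells with reagent were preincubated 5 h at 37 °C before compound addition.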

A short description of assay [17]: qHTS RealTime-Glo MT Cell Viability Assay in HEK293 cells - 32 hour (AID 1224868). Also: nearly all actives have a fitted effect of over 50% in size. Also: potency is read from the fitted curve at half-maximal effect. In short, it runs like this: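 Viability tracked continuously by luminescence as live cells reduce a prosubstrate for NanoLuc; HEK293 cells preincubated 5 h, compound-treated at 37 C, and read at 0, 8, 16, 24, 32 and 40 h.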
Assay [18] in a line: A CellTox Green Cytotoxicity Assay to monitor cytotoxicity in HEK293 cells - 0 hour (AID 1224869). Also: nearly all actives have a fitted effect of over 50% in size. In short, it runs like this:
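Cytotoxicity was tracked continuously in HEK293 cells by a DNA-binding dye excluded from viable cells. Compounds were transferred in DMSO 5 h after seeding; fluorescence was recorded at intervals up to 40 h.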

Assay [19] concerns the target Luciferin 4-monooxygenase (Photinus pyralis) (UniProt P08659). As to the kind of experiment: qHTS assay to identify small molecule inhibitors of firefly luciferase (AID 1224835). Also: nearly all actives have a fitted effect of over 25% in size. Also: potency is read from the fitted curve at half-maximal effect. The procedure, abridged:
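Biochemical qHTS: compounds run as interplate titrations against purified firefly enzyme, with D-luciferin and ATP each at its KM concentration. Light output recorded by CCD imaging.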

Structures are written as SMILES. Values joined by “and” are separate entries in the source; they are usually repeats but may differ in a detail not shown here. Equal entries are not always repeated. Records with an inconclusive call do not appear. More than one record can exist for a structure, and the calls need not agree. Active and inactive are the calls of the source. Unless noted, calls follow the shape of the dose curve; as a rule, active = well fitted curve in the direction sought with a large enough effect in the repeat runs; inconclusive = weak or mixed curves; inactive = no such curve, though single readings can be large; an effect the other way counts as inactive or inconclusive.
% is scaled to controls: 0 for no effect and ±100 for the full control effect.

Luciferin 4-monooxygenase (Photinus pyralis), sequence (P08659 whole entry, looked up): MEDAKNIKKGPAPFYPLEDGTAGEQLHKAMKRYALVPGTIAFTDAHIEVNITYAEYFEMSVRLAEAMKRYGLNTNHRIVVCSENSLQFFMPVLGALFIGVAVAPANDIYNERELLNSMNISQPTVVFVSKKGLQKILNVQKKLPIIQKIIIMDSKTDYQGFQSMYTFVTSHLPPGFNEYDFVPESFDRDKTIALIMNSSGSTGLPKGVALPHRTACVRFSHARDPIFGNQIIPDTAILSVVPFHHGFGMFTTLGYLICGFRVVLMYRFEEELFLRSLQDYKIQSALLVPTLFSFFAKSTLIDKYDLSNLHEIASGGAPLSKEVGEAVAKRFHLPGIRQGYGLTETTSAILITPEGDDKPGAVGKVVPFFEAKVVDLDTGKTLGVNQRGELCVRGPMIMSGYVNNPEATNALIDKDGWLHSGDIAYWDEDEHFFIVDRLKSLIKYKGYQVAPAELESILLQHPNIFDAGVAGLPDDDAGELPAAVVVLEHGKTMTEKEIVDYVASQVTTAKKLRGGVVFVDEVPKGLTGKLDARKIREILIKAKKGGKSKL
Nuclear receptor subfamily 1 group I member 3 (Homo sapiens), sequence (Q14994 whole entry, looked up): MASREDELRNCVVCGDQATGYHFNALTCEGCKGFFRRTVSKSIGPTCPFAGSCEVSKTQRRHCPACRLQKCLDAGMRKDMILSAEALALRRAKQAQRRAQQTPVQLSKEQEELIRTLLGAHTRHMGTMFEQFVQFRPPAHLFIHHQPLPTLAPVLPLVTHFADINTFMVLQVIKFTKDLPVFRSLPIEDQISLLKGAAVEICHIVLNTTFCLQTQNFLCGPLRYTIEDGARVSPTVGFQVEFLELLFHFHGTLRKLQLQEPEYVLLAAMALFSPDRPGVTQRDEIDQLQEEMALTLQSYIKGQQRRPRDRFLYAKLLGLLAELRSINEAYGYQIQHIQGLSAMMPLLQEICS

For `Clc1nc(Cl)nc(Nc2ccccc2Cl)n1`, the Potency entry in [1], in assay [2], in [3], in assay [4], in [5] and in [6] was “inactive” each time. Also, the Potency result in assay [7], in [8], in assay [9], in assay [10], in [13] and in assay [14] was “inactive” each time. Further, the Potency result in [16] and in assay [17] was “inactive” each time. For the same compound, the outcome in assay [11], in assay [12] and in assay [18] was inactive. For the same compound, the activity change, positive = activation in [15] is 2.23% (inactive).
Consider `CC(C)[N+](C)(CCC(C(N)=O)(c1ccccc1)c1ccccc1)C(C)C`, for which the Potency entry in assay [1], in assay [2], in [3], in assay [4], in assay [5] and in [6] was “inactive” throughout. Moreover, the Potency result in assay [7], in assay [8], in assay [9], in assay [10], in assay [13] and in assay [14] was “inactive” in each case. Further, the Potency result in assay [16] and in assay [17] was “inactive” throughout. Also, the compound was called inactive in assay [11] and in assay [18]. In assay [15], the activity change, positive = activation is 4.04% [at 42.5 µM] (inactive).
Take `O=C1C2CC=CCC2C(=O)N1SC(Cl)(Cl)Cl` (stereo not drawn): the Potency result was “inactive and 53.6 µM (active)” in assay [1]; 25.1 µM (active) and 31.2 µM (active) in assay [19]; “inactive and 13.5 µM (active)” in assay [4]; “inactive and 30.1 µM (active)” in [6]; 7.66 µM (active) and 47.8 µM (active) in [7]; “inactive and 21.3 µM (active)” in assay [9]. Further, the Potency in assay [10] is 6.07 µM (active); in [14] it was “inactive and 30.1 µM (active)”; in assay [16] it was “inactive and 24.1 µM (active)”; in [17] it was 43.5 µM (active) and 3.04 µM (active). Also, the Potency result in assay [5] and in [8] was “inactive” each time. The activity change, positive = activation in assay [15] is -8.8% (inactive) and -75.3% (inactive). In assay [18], the call was inactive.
In the case of `CC(C)(C)c1cc(O)ccc1O`, the Potency entry in [1], in assay [3], in [4], in assay [6], in assay [10] and in [13] was “inactive” throughout. For the same compound, the Potency result in assay [16] was “inactive”. The Potency in assay [19] was 71 µM (active) and inactive; in [5], 54.5 µM (active) and 61.1 µM (active). Also, the compound was classed as inactive in assay [18].
With `C[N+]1(C)CCCCC1`, the Potency entry in assay [1], in assay [19], in assay [3], in assay [5], in assay [6] and in assay [9] was “inactive” each time. Moreover, the Potency result in [10], in assay [13] and in [16] was “inactive” throughout. Further, the outcome in assay [11], in assay [12] and in assay [18] was inactive.
Regarding `CN=CNc1ccc(C)cc1C`, the Potency result in assay [1], in assay [19], in assay [3], in assay [6], in assay [7] and in assay [8] was “inactive” throughout. The Potency result in assay [10], in assay [13], in [14], in [16] and in [17] was “inactive” each time. Besides, the call in assay [11] and in assay [18] was inactive. In assay [15], the activity change, positive = activation was 1.36% (inactive).
Consider `CCC1(c2cccc(O)c2)CCCCN(C)C1` (stereo not drawn), for which the Potency entry in assay [1], in assay [19], in [3], in assay [6], in [9] and in assay [10] was “inactive” each time. For the same compound, the Potency result in assay [13] and in [16] was “inactive” each time. The call in assay [11] and in assay [18] was inactive.
Take `CC1N=C(N)OC1c1ccccc1` (stereo not drawn): the Potency result in assay [1], in assay [2], in assay [3], in assay [4], in assay [5] and in assay [6] was “inactive” in each case. Moreover, the Potency result in assay [9], in [10], in assay [13], in [16] and in assay [17] was “inactive” each time. For the same compound, the result in assay [11] and in assay [18] was inactive.
Turning to `CN(C)C1CCCCC1`, the Potency result in assay [1], in assay [2], in assay [3], in assay [4], in assay [5] and in [6] was “inactive” in each case. The Potency entry in assay [7], in [8], in [10], in assay [13], in assay [14] and in [16] was “inactive” throughout. Moreover, the compound was called inactive in assay [11], in [12] and in [18].
